Test results reported in PubChem BioAssay (NCI).
The panel holds about 83,000 compounds, 20% with a hit somewhere; the sample as a whole holds those more often.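 Activity criterion: percent growth below 10, measured after cells in 96-well plates were exposed to a single compound concentration for 48 hours.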 A number with no mark means an inactive call. The source made the active and inactive calls.

How the values were obtained:
Assay in all cases: NCI-60 one-dose screen, 48 h (100 = growth as untreated, 0 = no growth, -100 = all killed)
Settings in all cases: 10 µM unless noted
[1] = test system: SR leukemia
[2] = test system: RPMI-8226 leukemia
[3] = test system: OVCAR-8 ovarian
[4] = test system: OVCAR-5 ovarian
[5] = test system: OVCAR-4 ovarian
[6] = test system: SK-OV-3 ovarian
[7] = test system: IGROV1 ovarian
[8] = test system: HS 578T breast
[9] = test system: NCI/ADR-RES ovarian

Compound	growth [1]	growth [2]	growth [3]	growth [4]	growth [5]	growth [6]	growth [7]	growth [8]	growth [9]
Cc1ccc2c(c1)C(=O)/C(=C/c1cccc(F)c1)S2	101%	84.6%	103%	105%	99.7%	99%	97.7%	104%	109%
CNc1ncc2cc(-c3ccc(-c4ncccc4F)cc3Cl)c(=O)n(CC3OCC(N)CO3)c2n1 (centres undefined)	32.2%	96.1%	65.6%	44.1%	117%	75.8%	-2.32% (active)	34.6%	–
CNC(=O)c1c(NC(=O)c2ccccc2C(F)(F)F)sc2c1CCC(=O)C2	29%	-0.77% (active)	24.6%	23.2%	16.2%	95.7%	36.6%	40%	–
Cc1ccc(NC(=S)NNC(=S)Nc2ccc(C)cc2)cc1	90%	104%	105%	104%	100%	111%	103%	110%	104%
COc1cccc2c1CN(C(=O)c1ccc(O)c(C(=O)N3Cc4ccc(OCCC[P+](c5ccccc5)(c5ccccc5)c5ccccc5)cc4C3)c1)C2	35.3%	26.2%	79.5%	123%	84%	112%	43.9%	49.5%	103%
O=C(CNc1nc(-c2cccc([N+](=O)[O-])c2)cs1)Nc1cccc([N+](=O)[O-])c1	2.66% (active)	-18.8% (active)	-3.29% (active)	-12.9% (active)	5.36% (active)	-23.9% (active)	-28.3% (active)	-11.8% (active)	-11.4% (active)
COC(=O)c1[nH]nc2c1C1(C(=O)N(C)c3ccccc31)C(C#N)=C(N)O2 (centres undefined)	113%	104%	102%	103%	97.7%	98.3%	105%	99.7%	99.7%
CNC(=O)c1cc(Oc2ccc3nc(NC(=O)c4cccc(OC(F)(F)F)c4)sc3c2)ccn1	58.3%	71.7%	81.7%	95.3%	56.5%	88.4%	90.3%	69.6%	–
COc1ccc(C2CC(c3ccc(Nc4nc(NCCO)nc(N5CCOCC5)n4)cc3)=Nc3c(N)nc(N)nc3N2)cc1 (centres undefined)	105%	108%	99.8%	109%	104%	109%	105%	91.6%	–
O=C(c1ccc(O)c(C(=O)N2Cc3ccc(OCCC[P+](c4ccccc4)(c4ccccc4)c4ccccc4)cc3C2)c1)N1Cc2cccc(F)c2C1	54.5%	31.8%	77.5%	102%	91.4%	114%	43.8%	72.4%	–
CCOC(=O)c1c(Nc2ccccc2)nn2c(-c3ccccc3)ccnc12	74.4%	30.7%	96.1%	93.4%	95.9%	102%	110%	91.9%	87.6%
CN1CCN(Cc2ccc(NC(=O)c3cncc(C#Cc4cnc5ccc(NCCCO)nn45)c3)cc2C(F)(F)F)CC1	-15.6% (active)	-36.9% (active)	-8.06% (active)	4.78% (active)	-19.9% (active)	-47.5% (active)	9.68% (active)	-26.5% (active)	74.1%
CCOc1cccc(-c2nc3sccn3c2-c2ccnc(S(C)(=O)=O)n2)c1	68.2%	97.1%	102%	106%	87%	112%	94.2%	102%	103%
CC(C)(C)c1ccc(-c2nnc(-c3nc4ccccc4nc3Cl)o2)cc1	91.3%	65.9%	84.2%	99.1%	82.2%	95.9%	72.5%	-8.86% (active)	82.5%
NS(=O)(=O)c1ccc(-n2cc(-c3cccc(NC(=O)c4ccc(N5CCOCC5)c(C(F)(F)F)c4)c3)nn2)cc1	4.3% (active)	10.2%	42.7%	67.8%	15%	69.9%	40.3%	48.9%	–
CC(C)(C)CC(C)(C)n1nnnc1C(Nc1nccs1)c1cc2cccc3ccc4cccc1c4c32 (centres undefined)	96.6%	104%	100%	84.6%	99.7%	103%	93.5%	93.8%	98%
CCNC(=O)N1CCc2cc(OC)c(OCCc3ccc(OC)cc3)cc2C1c1ccc([N+](=O)[O-])cc1C (centres undefined)	8.11% (active)	20.7%	29.1%	40.4%	54%	51.4%	24.9%	0.838% (active)	–
COc1cc(OC)c(S(N)(=O)=O)cc1C(=O)/C=C/c1ccc(C)cc1	5.66% (active)	18.5%	31.7%	13.4%	53.1%	37.6%	25.3%	21.3%	–
CC/C(=C/c1c(O)cccc1OC)c1ccc2c(OC)cccc2[o+]1	90.4%	109%	101%	106%	99.7%	97.8%	102%	107%	99.7%
COc1cc(OC)c(/C=C/S(=O)(=O)Cc2ccc(OC)c(NC(=O)CCC(=O)NO)c2)c(OC)c1	14.2%	16.9%	17.2%	33.9%	45.3%	32.6%	13.4%	16.2%	10.2%
COc1ccc(-n2c(SCc3n[nH]c(=S)o3)nc3ccc(Cl)cc3c2=O)cc1	103%	101%	101%	89.7%	99.3%	97.7%	95.8%	93.9%	99.4%
COc1ccc(-n2c(SCc3nnc(NC(=O)c4ccc(Br)cc4)s3)nc3cc(OC)c(OC)cc3c2=O)cc1	101%	104%	94.9%	95.5%	93.8%	108%	102%	99%	–
